Test results reported in the supplement of paper PMC11577813, “Eurasian spruce bark beetle detects lanierone using a highly expressed specialist odorant receptor, present in several functional sensillum types” (BMC Biology, 2024).
± gives the standard deviation of the averaged measurements.

Test system: lanierone-responsive B-neuron OSN class (ItypOR36)
Test: net action potential response of lanierone B-neuron (blank-subtracted) (spikes/s (Hz)); higher = stronger excitation
Conditions: 10 µg on filter paper, neuron: B neuron (small spike amplitude)
Experimental: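 Single sensillum recordings from antennal olfactory sensilla of live adult Ips typographus. Each compound was 10 µg in paraffin oil, delivered as a 0.5 s puff. Net response = spikes in the first 0.5 s of response minus the 0.5 s pre-stimulus count, doubled to give Hz, with blank response subtracted. Values are for the small-spike lanierone-responsive B-neuron (putatively expressing ItypOR36), recorded in sensilla co-housing the A-neuron class; N = 1-4, averaged.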

[1] = co-localized A-neuron class: (4S)-cis-verbenol
[2] = co-localized A-neuron class: (5S,7S)-trans-conophthorin
[3] = co-localized A-neuron class: (+)-isopinocamphone
[4] = co-localized A-neuron class: (+)-trans-4-thujanol
[5] = co-localized A-neuron class: ipsdienol
[6] = co-localized A-neuron class: myrcene
[7] = co-localized A-neuron class: p-cymene

SMILES	net action potential response [1]	net action potential response [2]	net action potential response [3]	net action potential response [4]	net action potential response [5]	net action potential response [6]	net action potential response [7]
CC1=CCC(=C(C)C)CC1 [Terpinolene]	4.67 ± 6.4	2 ± 2	-4 ± 2	-3 ± 3.8	2 ± 5.3	-8	0.667 ± 2.3
C=Cc1ccccc1 [Styrene]	-6 ± 8.7	-1.33 ± 1.1	-4.67 ± 4.6	-0.5 ± 6.6	-1.33 ± 4.6	4	-6 ± 2.8
CC(=O)c1ccccc1 [Acetophenone]	0 ± 5.3	-3.33 ± 4.2	-0.667 ± 2.3	1.5 ± 1	-4.67 ± 3.1	4	1.33 ± 10
c1ccc2c(c1)CCO2 [2,3-Dihydrobenzofuran]	3.33 ± 9.2	-0.667 ± 4.2	0.667 ± 11	2.5 ± 3.4	-3.33 ± 3.1	-2	6 ± 8.7
C=C1[C@@H]2CC[C@@H](C2)C1(C)C (racemic) [(±)-Camphene]	-3.33 ± 8.3	0 ± 2	-3.33 ± 1.1	0 ± 3.6	3.33 ± 2.3	-4	0
CCc1ccc(O)c(OC)c1 [4-Ethylguaiacol]	1.33 ± 3.1	0.667 ± 2.3	5.33 ± 1.1	4 ± 5.4	-2 ± 5.3	-8	0.667 ± 3.1
